The record followed here is PubChem BioAssay (NCATS).

Inconclusive results are not listed. Calls of active or inactive are those of the source. The call rests on the fitted dose curve; in most records, active means well fitted curve in the direction sought with a large enough effect; inconclusive means small, poorly fitted or top-dose-only effect, or another doubt; inactive means no such curve, though single readings can be large; an effect the other way counts as inactive or inconclusive.

Assay [1] can be described thus: qHTS to identify inhibitors of the type 1 interferon - major histocompatibility complex class I in skeletal muscle: primary screen against the NCATS LOPAC collection (AID 1347405).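 Further: human myoblasts with HiBiT tag on endogenous HLA-B stimulated by IFN-beta; lytic HiBiT luminescence reporting HLA-B protein level.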 The essentials: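 First, engineered myoblasts carrying HLA-B-HiBiT were seeded in medium lacking dexamethasone with 4 ng/ml IFN-beta. After 1 hr, compounds were pinned in (top 46 uM final, 7 points). After 24 hrs at 37 C, luminescence was measured following 10 min lysis.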

Assay [2] can be described thus: qHTS for inhibitors of adenylyl cyclases using a fission yeast platform: a pilot screen against the NCATS LOPAC library (AID 1347410). The method in brief: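 Fission yeast qHTS: CHP2027 cells (AC9-GNAS-PDE4D2, fbp1-GFP), 5x10^6 cells/mL working density, EMM + His/Lys/Ura; LOPAC at up to 57 µM final; 18 h dark, 30C; GFP by laser cytometry. DPI positive control, DMSO vehicle.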

In assay [3] the target is Calcium and integrin-binding protein 1 (Homo sapiens) (UniProt Q99828). The assay can be described thus: Validation qHTS for Identification of Calcium Integrin Binding protein 1 (CIB1) Competitor (AID 1508618). The essentials: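 CIB1-GST (1 uM final) in 5 mM HEPES pH 7.4, 125 mM NaCl, 5 mM CaCl2, 0.01% Tween20 was preincubated 15 min at room temperature with compound (up to 114 uM), then FITC-alphaIIb peptide (100 nM) added for 15 min; fluorescence polarization read.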

Assay [4] shares this target. The assay is described as follows: Primary qHTS for Identification of Calcium Integrin Binding Protein 1 (CIB1) Competitor (AID 1508620).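 Further: GST tagged CIB1 binding a fluorescein labelled alphaIIb integrin peptide tracer; top concentration of the series differs between compounds.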 The essentials:
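Fluorescence polarization competition: GST-tagged CIB1 (1 uM final) preincubated with compound 15 min at room temperature, then FITC-labelled alphaIIb peptide (100 nM final) added. After 15 min at room temperature, polarization read at Ex 480/Em 540.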

The target of assay [5] is Protein phosphatase 1D (Homo sapiens) (UniProt O15297). The assay can be described thus: RapidFire Mass Spectrometry qHTS Assay for Modulators of WT P53-Induced Phosphatase 1 (WIP1) (AID 1347424). Further: series mostly up to about 63 µM. The method in brief:
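RapidFire MS readout of dephosphorylated VEPPL-S-QETFS product, with 1 uM isotope-labelled peptide standard. Reaction: 10 nM WIP1, 2 uM phosphopeptide substrate, 5 min, room temperature, after 1 h compound preincubation; stopped with 0.5% formic acid.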

Assay [6] shares this target. The assay can be described thus: Rhodamine-PBP qHTS Assay for Modulators of WT P53-Induced Phosphatase 1 (WIP1) (AID 1347425). The essentials: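 Read-out: Rhodamine-PBP fluorescence (ex 525/em 598 nm) for released Pi, read each minute for 11 min after adding 10 uM VEPPL-pS-QETFS; signal taken as f1 minus pre-substrate f0. Enzyme 5 nM WIP1 with 1 hr room-temperature compound preincubation.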

Assay [7] in a line: qHTS to identify inhibitors of the type 1 interferon - major histocompatibility complex class I in skeletal muscle: primary screen against the NCATS Pharmaceutical Collection (AID 1347407).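 Further: luminescence of HiBiT knocked into endogenous HLA-B as interferon-induced MHC class I level.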 The method in brief:
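Luminescence from HiBiT-tagged endogenous HLA-B*08:01 served as the read-out of IFN-beta-induced MHC class I in CRISPR-engineered C25cl48 myoblasts. Cells received 4 ng/ml IFN-beta plus compound (high final 46 uM, […]) for 24 h.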

Assay [8] deals with Single-stranded DNA cytosine deaminase (Homo sapiens) (UniProt Q9GZX7). The assay is described as follows: Validation qHTS assay for inhibitors of Activation Induced Cytidine Deaminase (AID): AID signal (AID 1347429). The essentials: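 Steps: dispense AID with UDG; pin-transfer compound up to 114 uM final; add DJC20/DJC23 substrate and hold 4 hr at room temperature; add NaOH, hold 30 min; read FRET signal (540/590 nm).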

A short description of assay [9]: Primary qHTS for inhibitors of La Crosse Virus (LACV) - induced cell death in SH-SY5Y cells (AID 1508616).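 Further: top concentration of the series differs between compounds; higher means more rescue of cells from virus-induced death.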 The essentials: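 SH-SY5Y, 6000 cells/well; cpd via pin tool in DMSO; LACV 0.01 MOI; 6 d 37C 5% CO2; ATPLite, 5 min RT; luminescence normalized to ±virus DMSO controls.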
Assay [10] in a line: qHTS to identify inhibitors of the type 1 interferon - major histocompatibility complex class I in skeletal muscle: primary screen against the NCATS Mechanism Interrogation Plate v5.0 (MIPE) Libary (AID 1347411). Further: nearly all actives have a fitted effect of over 65% in size. Further: potency means the concentration at half of the fitted maximal effect. The essentials: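 Seed engineered human myoblasts (HLA-B HiBit) in medium without dexamethasone containing 4 ng/ml IFN-beta; after 1 hr add compound titrations (top 46 uM final). Incubate 24 hrs at 37 C, lyse 10 min with HiBiT reagent, read luminescence.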

A short description of assay [11]: Validation qHTS assay for inhibitors of Activation Induced Cytidine Deaminase (AID): UDG Counterscreen signal (AID 1347427). The essentials:
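Fluorescence at 560 nm excitation, 665 nm emission reports UDG signal after 250 mM NaOH (2x) addition and 30 min. Enzymes (AID 1 uM, UDG 2 U/mL, at 4/3x) preincubated 10 min with compound, then 4 h with 4x 250 nM DJC20/DJC23 substrate at room temperature.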

A short description of assay [12]: Counterscreen qHTS for small molecule stabilizers of the endoplasmic reticulum resident proteome: GLuc-NoTag assay (AID 1508627).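 Further: SH-SY5Y cells given compound then 100 nM thapsigargin to empty ER calcium; series mostly up to about 76 µM.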 The method in brief:
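Counterscreen line: SH-SY5Y-GLuc-NoTag. Seed, 5 h; compound, 19 h; thapsigargin 100 nM, 4 h; 37C/5% CO2. Readout: secreted GLuc luminescence, coelenterazine 0.07x final, no lysis.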

Protein phosphatase 1D (Homo sapiens), sequence (O15297 whole entry, looked up): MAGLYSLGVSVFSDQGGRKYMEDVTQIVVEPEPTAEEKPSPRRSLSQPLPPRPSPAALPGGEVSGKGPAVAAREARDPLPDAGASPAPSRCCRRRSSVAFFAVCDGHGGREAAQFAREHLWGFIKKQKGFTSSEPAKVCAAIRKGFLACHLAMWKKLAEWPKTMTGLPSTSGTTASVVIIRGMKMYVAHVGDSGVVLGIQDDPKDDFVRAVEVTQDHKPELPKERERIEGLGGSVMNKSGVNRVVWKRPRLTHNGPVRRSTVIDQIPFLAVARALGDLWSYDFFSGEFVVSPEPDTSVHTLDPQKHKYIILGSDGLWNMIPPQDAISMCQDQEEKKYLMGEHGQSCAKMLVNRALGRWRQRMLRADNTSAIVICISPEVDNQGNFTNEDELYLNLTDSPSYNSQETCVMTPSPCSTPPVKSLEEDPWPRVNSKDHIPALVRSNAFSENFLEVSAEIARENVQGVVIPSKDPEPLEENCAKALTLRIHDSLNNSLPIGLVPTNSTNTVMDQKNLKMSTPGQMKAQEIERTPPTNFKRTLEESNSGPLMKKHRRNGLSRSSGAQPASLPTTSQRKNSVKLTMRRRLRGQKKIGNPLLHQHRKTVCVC
Single-stranded DNA cytosine deaminase (Homo sapiens), sequence (Q9GZX7 whole entry, looked up): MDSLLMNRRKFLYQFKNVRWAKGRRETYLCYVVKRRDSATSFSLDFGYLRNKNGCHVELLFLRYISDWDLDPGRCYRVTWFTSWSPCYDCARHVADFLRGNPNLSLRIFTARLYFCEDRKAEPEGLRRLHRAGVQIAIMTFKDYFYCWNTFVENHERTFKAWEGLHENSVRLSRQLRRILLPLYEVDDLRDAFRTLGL
Calcium and integrin-binding protein 1 (Homo sapiens), sequence (Q99828 whole entry, looked up): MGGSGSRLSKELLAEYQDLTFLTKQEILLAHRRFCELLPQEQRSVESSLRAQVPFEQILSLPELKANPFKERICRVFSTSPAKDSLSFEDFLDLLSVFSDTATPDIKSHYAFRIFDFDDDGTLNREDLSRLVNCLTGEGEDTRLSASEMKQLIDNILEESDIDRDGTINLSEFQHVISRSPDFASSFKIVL

Turning to `Cc1ccc(-c2cc(C(F)(F)F)nn2-c2ccc(S(N)(=O)=O)cc2)cc1`, the Potency entry in assay [1], in assay [3] and in assay [4] was “inactive” in each case. The compound was called inactive in assay [2].

Regarding `CN(CCOc1ccc(NS(C)(=O)=O)cc1)CCc1ccc(NS(C)(=O)=O)cc1`, the compound was classed as inactive in assay [2] and in assay [6]. The Potency result in assay [5], in [3] and in assay [4] was “inactive” throughout.

For the compound `CC(C)Cc1ccc(C(C)C(=O)O)cc1` (stereo not drawn), the call in assay [2] and in [6] was inactive. Moreover, in assay [5], the Potency entry was “inactive”.

For `O=C1Cc2cc(CCN3CCN(c4nsc5ccccc45)CC3)c(Cl)cc2N1`, the Potency entry in [7], in [5], in assay [8], in assay [9], in assay [3] and in [4] was “inactive” throughout. Moreover, the call in assay [2] and in [6] was inactive.

On to `Cc1ccccc1N1C(=O)c2cc(S(N)(=O)=O)c(Cl)cc2NC1C` (stereo not drawn), for which the Potency entry in [10], in [5], in assay [8] and in assay [4] was “inactive” in each case. In addition, in assay [6], the result was inactive.

For the compound `CC1(CN2CCC(n3c(=O)[nH]c4ccccc43)CC2)OCc2ccccc2-n2cccc21` (stereo not drawn), the Potency entry in assay [7], in [10], in [5], in assay [9] and in assay [4] was “inactive” in each case. The compound was called inactive in [6].

For the compound `CS(=O)(=O)CCNCc1ccc(-c2ccc3ncnc(Nc4ccc(OCc5cccc(F)c5)c(Cl)c4)c3c2)o1`, the Potency in assay [10] is 33 µM (active). In addition, the Potency entry in assay [5] and in assay [4] was “inactive” each time. For the same compound, the result in assay [6] was inactive.

As for `CCC1(c2ccccc2)C(=O)NCNC1=O`, the Potency entry in assay [5], in assay [9], in assay [3] and in assay [4] was “inactive” each time. Moreover, in assay [6], the compound was called inactive.

For `O=C(C1CCCCC1)N1CC(=O)N2CCc3ccccc3C2C1` (stereo not drawn), the Potency result in assay [5], in [9], in assay [3] and in assay [4] was “inactive” in each case. Further, the call in assay [6] was inactive.

Consider `COc1cc2c(c(OC)c1OC)-c1ccc(OC)c(=O)cc1[C@@H](NC(C)=O)CC2`, for which the compound was called inactive in assay [2] and in assay [6]. The Potency entry in assay [5], in assay [11], in assay [8], in assay [3] and in [4] was “inactive” each time.

Take `CCCCc1oc2ccccc2c1C(=O)c1cc(I)c(OCCN(CC)CC)c(I)c1`: the Potency entry in [7], in assay [5], in assay [11], in [8], in [9] and in assay [3] was “inactive” throughout. In addition, the Potency entry in assay [4] and in assay [12] was “inactive” in each case. Moreover, the call in assay [2] and in [6] was inactive.

Consider `Cn1c(=O)c2c(ncn2C)n(C)c1=O`, for which the Potency entry in assay [5], in assay [11], in assay [8], in assay [9] and in assay [12] was “inactive” each time. Also, the compound was called inactive in assay [6].

Take `CC#C[C@]1(O)CC[C@H]2[C@@H]3CCC4=CC(=O)CCC4=C3[C@@H](c3ccc(N(C)C)cc3)C[C@@]21C`: the Potency result in [7], in [10], in assay [5], in [8], in assay [3] and in assay [4] was “inactive” each time. Further, the compound was classed as inactive in [2] and in [6].

Regarding `CN(C)C(=O)C(CCN1CCC(O)(c2ccc(Cl)cc2)CC1)(c1ccccc1)c1ccccc1`, the Potency result in [7], in [5], in assay [11], in [8], in assay [3] and in [4] was “inactive” in each case. Further, the result in assay [2] and in assay [6] was inactive.

For the compound `CS(=O)(=O)Nc1ccc([N+](=O)[O-])cc1Oc1ccccc1`, the compound was called inactive in assay [2] and in assay [6]. The Potency entry in assay [5], in assay [11], in assay [8] and in assay [9] was “inactive” each time.

Consider `OCCN1CCN(CCCN2c3ccccc3Sc3ccc(C(F)(F)F)cc32)CC1`, for which the outcome in assay [2] and in [6] was inactive. The Potency entry in [5], in assay [11], in [8] and in [4] was “inactive” each time.

For the compound `CC(CCc1ccc(O)cc1)NCCc1ccc(O)c(O)c1` (stereo not drawn), the Potency result in [1], in assay [5], in [8], in assay [3] and in assay [4] was “inactive” each time. The call in assay [2] and in assay [6] was inactive.
